Source: PubChem BioAssay
An excerpt weighted towards active compounds, which were near 1.6% of everything screened.
KCNQ2 block = inhibitors of rat KCNQ2 potassium channel | O88943 | CHO-K1 KCNQ2, FluxOR thallium flux, 20 min; hits give low values | B-score at 10 µM | 310,000 compounds, 1.1% hits | AID 2156;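 active means fluorescence ratio B-score at most minus 3 library SDs, with starting brightness B-score within 2 library SDs, cut at about -5.5 in these data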
Target sequence (O88943 whole entry, looked up): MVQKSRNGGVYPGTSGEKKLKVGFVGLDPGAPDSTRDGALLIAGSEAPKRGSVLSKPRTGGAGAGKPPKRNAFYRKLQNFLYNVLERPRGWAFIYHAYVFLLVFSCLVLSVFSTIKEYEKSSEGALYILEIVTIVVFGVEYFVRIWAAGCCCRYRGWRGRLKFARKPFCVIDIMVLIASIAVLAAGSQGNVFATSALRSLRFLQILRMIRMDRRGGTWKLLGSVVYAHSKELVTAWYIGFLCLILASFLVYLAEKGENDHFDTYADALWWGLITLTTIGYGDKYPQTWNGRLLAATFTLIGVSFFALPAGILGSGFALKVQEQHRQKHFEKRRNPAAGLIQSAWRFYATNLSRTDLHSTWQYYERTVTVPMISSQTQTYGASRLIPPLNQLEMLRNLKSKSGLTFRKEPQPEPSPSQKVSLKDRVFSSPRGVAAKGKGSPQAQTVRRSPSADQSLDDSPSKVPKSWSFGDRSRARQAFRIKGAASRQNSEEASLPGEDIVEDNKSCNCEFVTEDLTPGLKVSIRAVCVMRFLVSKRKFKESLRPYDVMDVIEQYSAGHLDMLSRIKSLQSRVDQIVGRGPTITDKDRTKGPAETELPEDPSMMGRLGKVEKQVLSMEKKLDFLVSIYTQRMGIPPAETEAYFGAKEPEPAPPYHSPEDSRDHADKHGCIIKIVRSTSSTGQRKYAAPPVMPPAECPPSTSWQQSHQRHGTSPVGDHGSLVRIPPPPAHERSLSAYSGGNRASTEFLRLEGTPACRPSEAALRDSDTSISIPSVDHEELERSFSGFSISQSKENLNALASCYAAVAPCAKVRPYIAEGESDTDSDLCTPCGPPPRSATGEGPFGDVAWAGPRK
KCNQ2 pot = potentiators of rat KCNQ2 potassium channel | O88943 | CHO-K1 KCNQ2, FluxOR thallium flux fluorescence; hits give high values | B-score at 10 µM | 310,000 compounds, 0.54% hits;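 active means fluorescence ratio B-score at least 3 SD of library B-scores, with initial fluorescence B-score within 3 of them, cut at about 5.3 in these data; same plate scores as AID 2156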;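 further: B-score of peak minus minimum over baseline fluorescence ratio after K+ and Tl+ stimulus; positive B-score means potentiation of KCNQ2 with more thallium influx and brighter signal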
KCNQ2 block conf = rat KCNQ2 channel inhibition, confirmatory screen. 1,000 compounds, 57% hits. KCNQ2-expressing cells, thallium flux; hits give low values. AID 493025. activity change, negative = inhibition, % at 10 µM. shares compounds with KCNQ2 block;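 further: 0% = vehicle wells and values are ratio percent relative to vehicle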
KCNQ1 spec = KCNQ2 inhibitor that also affects human KCNQ1 channel | shares compounds with KCNQ2 block | KCNQ1-expressing cells, FluxOR thallium flux fluorescence; hits give low values | activity change, negative = inhibition, % at 10 µM | 1,000 compounds, 15% hits;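 active means activity change at least 3 SD of negative controls below their mean in both duplicate wells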;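 further: CHO cells stably transfected with KCNQ1 and depolarized by potassium stimulus; peak minus minimum fluorescence over baseline after thallium addition; 0% = vehicle negative control and -100% = blank without thallium stimulus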
CHO parental ctr = KCNQ2 inhibitor counter-screen hit in parental CHO cells; 1,000 compounds, 14% hits; thallium flux counter-screen; hits give low values; activity change, % at 10 µM; shares compounds with KCNQ2 block;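 further: 0% = vehicle negative controls with stimulus buffer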
KCNQ2 inh confirm = confirmation of rat KCNQ2 potassium channel inhibitors | KCNQ2-expressing cells, automated patch clamp current | shares compounds with KCNQ2 block | calls only at 10 µM | 550 compounds, 49% hits
An asterisk follows results filed as active; i = inactive; nt = no result shown; + = active, no number. Unless noted, how the calls were made is not given here.

SMILES	KCNQ2 block	KCNQ2 pot	KCNQ2 block conf	KCNQ1 spec	CHO parental ctr	others
CCNc1nc(NCC)n2c(SCC(=O)Nc3ccc(C)c(C)c3)nnc2n1	i	nt	nt	nt	nt
Cc1cccc(NC(=O)/C(C#N)=C\c2cccnc2)c1	-6.55*	-6.55	nt	nt	nt
C=CCc1ccccc1OCC(O)CN1C(=O)c2ccccc2C1=O (stereo not drawn)	-12.1*	-12.1	i	i	i
COc1ccccc1OCC(=O)Nc1cc(Cl)ccc1Oc1ccccc1	-10*	-10	-32.5%*	-35.0%*	-30.5%*	KCNQ2 inh confirm=+
O=C(OCC1OC(n2ncc(=O)[nH]c2=O)C(OC(=O)c2ccccc2)C1OC(=O)c1ccccc1)c1ccccc1 (stereo not drawn)	-11.1*	-11.1	-22.5%*	i	i	KCNQ2 inh confirm=i
CCCCCC[N+](C)(C)CCSSCC[N+](C)(C)CCCCCC	i	0.45	nt	nt	nt
CSc1nc(Cl)c(Cc2ccc(OC(C)C)cc2)c(N2CCOCC2)n1	-11.1*	-11.1	i	i	i
Cc1ccc([N+](=O)[O-])cc1NC(=O)c1ccc(CSc2ccccc2)cc1	i	0.57	nt	nt	nt
NS(=O)(=O)c1cccc(NC(=S)NC(=O)C23CC4CC(CC(C4)C2)C3)c1	i	3.09	nt	nt	nt
CC(C)(CO)NCc1ccccc1OCC(=O)Nc1ccccc1	i	nt	nt	nt	nt
Cc1ccccc1CNC(=O)c1ccccc1N(C)S(=O)(=O)c1ccccc1	-6.67*	-6.67	-40.0%*	-35.5%*	-28.0%*	KCNQ2 inh confirm=+
COC(=O)c1ccc(Oc2nc(NC(C)C)nc(NC(C)C)n2)cc1	i	nt	nt	nt	nt
Cc1occc1C(=O)N1CCCC(CO)(Cc2ccc(F)cc2F)C1 (stereo not drawn)	i	nt	nt	nt	nt
COc1ccccc1S(=O)(=O)Cc1ccc(C(=O)N2CCN(c3cccc(Cl)c3)CC2)o1	-10.3*	-10.3	-37.0%*	i	i	KCNQ2 inh confirm=i
O=S(=O)(Nc1ccc(-c2cn3c(n2)SCC3)cc1)c1ccccc1F	i	nt	nt	nt	nt
C=C(C)CCOC(=O)C(CC(=O)O)NCc1ccco1 (stereo not drawn)	i	nt	nt	nt	nt
CC(NC(=O)CCC(=O)c1ccccc1)c1ccc(F)cc1 (stereo not drawn)	-8.77*	-8.77	i	i	i
Cc1ccc(S(=O)(=O)c2ccc([N+](=O)[O-])cn2)cc1	-5.97*	-5.97	nt	nt	nt
COC(=O)c1c(NC(=O)CN2CCCc3ccccc32)sc(C)c1C	-7.66*	-7.66	-37.5%*	-33.0%*	-33.0%*	KCNQ2 inh confirm=i
COc1ccc(CN(C)CC(=O)Nc2cccc3ccccc23)cc1F	-5.83*	-5.83	nt	nt	nt
Cc1cccc(C)c1NC(=S)N(Cc1ccccc1)Cc1cccs1	i	nt	nt	nt	nt
COc1ccccc1OCC(=O)NN=C(Cc1ccccc1)Cc1ccccc1	-6.72*	-6.72	-31.5%*	i	i	KCNQ2 inh confirm=+
CNC(=S)NNc1nc(C)cc(C)n1	i	nt	nt	nt	nt
CCN1/C(=C/c2ccc3cc(C)ccc3[n+]2CC)Sc2ccccc21	i	nt	nt	nt	nt
Cc1ccc(NC(=O)CN2CCCC2)c2c1CC(C)(C)O2	i	1.23	nt	nt	nt
SMILES	KCNQ2 block	KCNQ2 pot	KCNQ2 block conf	KCNQ1 spec	CHO parental ctr	others
Cc1ccccc1NC(=O)c1c2c(nc3ccccc13)CCC2	-6.91*	-6.91	i	i	i
COc1cc(C)nc(NC(=S)N(C)C(=O)c2ccccc2)n1	i	0.43	nt	nt	nt
CCOC(=O)N1CCN(CC(O)COc2ccccc2C(C)C)CC1 (stereo not drawn)	i	0.55	nt	nt	nt
O=C(CCC1N=C2c3ccccc3N=C(SCC(=O)NCC3CCCO3)N2C1=O)NCc1ccc(F)cc1 (stereo not drawn)	i	1.64	nt	nt	nt
N#Cc1ccccc1Sc1ccccc1C(=O)NCC(c1ccco1)N1CCCC1 (stereo not drawn)	i	nt	nt	nt	nt
CCN1C(=O)CSC1=NC12CC3CC(CC(C3)C1)C2	-7.84*	-7.84	-32.0%*	-29.5%*	-30.0%*	KCNQ2 inh confirm=i
Cc1cccc2cc(C#N)c(SCC(=O)N3CC(=O)Nc4ccccc43)nc12	i	0.49	nt	nt	nt
COC(=O)[C@]1(C)N[C@H](c2ccc(-c3ccc(Cl)c(Cl)c3)c(OC)c2)[C@@H]2C(=O)N(C)C(=O)[C@@H]21	i	nt	nt	nt	nt
CC(C(=O)NN)c1ccc([N+](=O)[O-])cc1 (stereo not drawn)	i	nt	nt	nt	nt
COC(=O)c1ccc(COc2ccccc2OC)o1	i	0.51	nt	nt	nt
CC(=O)c1ccccc1OC(=O)COc1ccc([N+](=O)[O-])cc1	i	nt	nt	nt	nt
O=C(COC(=O)c1ccc(O)cc1)Nc1ccccc1[N+](=O)[O-]	i	1.1	nt	nt	nt
COc1ccc(Br)cc1C(=O)Nc1ccccc1-c1ccccc1	-9.33*	-9.33	-15.0%*	i	i	KCNQ2 inh confirm=i
CC(=O)N[C@@H](Cc1c[nH]c2ccccc12)C(=O)NC1CCCc2ccccc21 (stereo partly drawn)	i	nt	nt	nt	nt
COc1cccc(CNC(=O)C2=Cc3cccc(OC)c3OC2)c1	i	nt	nt	nt	nt
O=Nc1c(O)n(Cc2ccc(Cl)cc2)c2ccccc12	i	nt	nt	nt	nt
Cc1cccc(C)c1OCC(O)CN(Cc1ccccc1O)C1CCCCC1 (stereo not drawn)	-8.39*	-8.39	-41.0%*	-43.0%*	-35.5%*	KCNQ2 inh confirm=+
O=C(O)CCCNC(=O)Nc1ccccc1	i	0.71	nt	nt	nt
Nc1nc(C2CCOCC2)cs1	i	nt	nt	nt	nt
Cc1ccc(C(=O)NC2CCCc3c2cnn3-c2ccc(F)cc2F)cn1 (stereo not drawn)	i	1.8	nt	nt	nt
CSc1ccc(S(=O)(=O)NCCOc2ccccc2C)cc1	i	nt	nt	nt	nt
COc1ccc(NC(=O)C(=O)NNC(=O)c2cccs2)cc1	i	3.28	nt	nt	nt
C/C(=C/C=N/Nc1nc(N2CCCCC2)nc(N2CCCCC2)n1)c1ccccc1	-7.19*	-7.19	-29.0%*	i	i	KCNQ2 inh confirm=i
COc1cccc(CN2CCN(C(=O)c3cc(-c4ccccn4)nc4ccc(Cl)cc34)CC2)c1	i	nt	nt	nt	nt
CC1=CC(=C(C#N)C#N)C=C(C)N1Cc1ccccc1	i	0.05	nt	nt	nt
O=C(NCCn1cc(SCc2ccc(F)cc2)c2ccccc21)c1ccccc1F	-9.09*	-9.09	i	i	i
O=C(NCC1(c2ccccc2)CCCC1)C(=O)NCC1(c2ccccc2)CCCC1	i	nt	nt	nt	nt
COc1cc2c(cc1OC)C(C)N(C(=O)c1cc3c(s1)-c1ccccc1OC3)CC2 (stereo not drawn)	-8.44*	-8.44	i	i	i
O=C(CSc1nc2ccccc2c(=O)n1CC1CCCO1)Nc1ccc(F)cc1 (stereo not drawn)	i	0.73	nt	nt	nt
